Results: PubChem BioAssay (NCATS)
“And” between values parts separate entries of the source, which are not always exact repeats. Equal entries are not always repeated. Inconclusive results are not listed. Entries that show only a call come without a potency. More than one record can exist for a structure, and the calls need not agree. The source made the active and inactive calls. Calls follow the shape of the dose curve; as a rule, active = well fitted inhibition curve with a large enough effect; inconclusive = small, poorly fitted or top-dose-only effect; inactive = flat fitted curve, though single readings scatter.

Target: Glutathione peroxidase 1 (Homo sapiens) (UniProt P07203)
Assay: Primary qHTS Assay for Inhibitors of Recombinant Selenoprotein Glutathione Peroxidase 1 (GPX1) (AID 1845191); also: nearly all actives have a fitted effect of over 65% in size
Details: recombinant GPX1, GR-coupled NADPH fluorescence, 15 min; series mostly up to 48.8 µM
How it was run: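 NADPH consumption tracked by fluorescence at 340/450 nm between t=0 and t=15 min, room temperature. Final mix: 10 nM GPX1, 100 nM glutathione reductase, 1 mM GSH, 0.5 mM NADPH, 0.5 mM cumene hydroperoxide, 0.01% BSA; 30 min compound–enzyme preincubation.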
Potency is read from the fitted curve at half-maximal effect.

Glutathione peroxidase 1 (Homo sapiens), sequence (P07203 whole entry, looked up): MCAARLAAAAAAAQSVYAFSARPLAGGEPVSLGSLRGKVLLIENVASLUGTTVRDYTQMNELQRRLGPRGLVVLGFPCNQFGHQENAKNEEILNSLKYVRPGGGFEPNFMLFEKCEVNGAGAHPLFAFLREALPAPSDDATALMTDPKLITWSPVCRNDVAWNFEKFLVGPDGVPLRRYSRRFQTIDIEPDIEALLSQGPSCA

Row | Structure (SMILES) | Potency | activity, negative = inhibition
1 | Cc1cccc(Nc2cc(Cl)nc(SCC(=O)O)n2)c1C | inactive | 
2 | CCOC(CN1CCN(CC(C)C(=O)c2ccccc2)CC1)c1ccccc1 (stereo not given) | inactive | 
3 | NCCNCCNCCN | inactive | 
4 | N[C@@H](CSSC[C@H](N)C(=O)O)C(=O)O |  | -7.33% [at 0.4 µM] (inactive)
5 | CC(=O)NC(Cc1ccccc1)C(=O)O (stereo not given) | inactive | 
6 | O=C(CCCN1CCN(c2ccccn2)CC1)c1ccc(F)cc1 | inactive | 
7 | C[C@@H]1CN(c2c(F)c(F)c3c(=O)c(C(=O)O)cn(C4CC4)c3c2F)C[C@H](C)N1 | inactive | 
8 | CCOC(=O)[C@H](CCc1ccccc1)N[C@@H](C)C(=O)N1C(=O)N(C)C[C@H]1C(=O)O | inactive | 
9 | C[C@]12CC[C@@H]3c4ccc(O)cc4CC[C@H]3[C@@H]1CC[C@@H]2OC(=O)CCC1CCCC1 | inactive | 
10 | CCCCN1CCCC[C@H]1C(=O)Nc1c(C)cccc1C | inactive | 
11 | CC/C=C(\C(=O)N[C@@H]1C(=O)N2C(C(=O)OCOC(=O)C(C)(C)C)=C(COC(N)=O)CS[C@H]12)c1csc(N)n1 | 9.04 µM (active) | 
12 | CN(C)CCCN1c2ccccc2CCc2ccccc21 | inactive | 
13 | C[C@@H]1C[C@H]2[C@@H]3C[C@H](F)C4=CC(=O)C=C[C@]4(C)[C@@]3(F)[C@@H](O)C[C@]2(C)[C@@]1(O)C(=O)CO | inactive | 
14 | CC(C(O)c1ccc(O)cc1)N1CCC(Cc2ccccc2)CC1 (stereo not given) | inactive | 
15 | CC(C)c1c(C(=O)Nc2ccccc2)c(-c2ccccc2)c(-c2ccc(F)cc2)n1CC[C@@H](O)C[C@@H](O)CC(=O)O | inactive | 
16 | c1ccc(CN(CC2=NCCN2)c2ccccc2)cc1 | inactive | 
17 | CCOc1ccc2ccccc2c1C(=O)N[C@@H]1C(=O)N2[C@@H]1SC(C)(C)[C@@H]2C(=O)O | inactive | 
18 | CCN(CC)CCNC(=O)c1cc(Cl)c(N)cc1OC | inactive | 
19 | COC(=O)C1=C(C)NC(C)=C(C(=O)OC)C1c1ccccc1[N+](=O)[O-] | inactive | 
20 | CN1CCOC(c2ccccc2)c2ccccc2C1 (stereo not given) | inactive | 
21 | OCC(O)CN1CCN(c2ccccc2)CC1 (stereo not given) | inactive | 
22 | CCCCOc1cc(C(=O)OCCN(CC)CC)ccc1N | inactive | 
23 | CC(C)(C)C(=O)C(Oc1ccc(Cl)cc1)n1ccnc1 (stereo not given) | inactive | 
24 | CCN(CC)C(=O)Nc1ccc(OCC(O)CNC(C)(C)C)c(C(C)=O)c1 (stereo not given) | inactive | 
25 | Nc1ccc(S(=O)(=O)Nc2nccs2)cc1 | inactive | 
26 | CS(=O)(=O)c1ccc([C@@H](O)[C@@H](CF)NC(=O)C(Cl)Cl)cc1 | inactive | 
27 | Cn1c(=O)c2c(ncn2CC2OCCO2)n(C)c1=O | inactive | 
28 | COc1ccc2[nH]c(S(=O)Cc3ncc(C)c(OC)c3C)nc2n1 (stereo not given) | 9.04 µM (active) and inactive and 11.4 µM (active) | 
29 | COc1ccc2c(c1)C(=O)N(CCc1ccc(S(=O)(=O)NC(=O)NC3CCCCC3)cc1)C(=O)C2(C)C | inactive | 
30 | O=c1[nH]cnc2c1ncn2[C@@H]1O[C@H](CO)[C@@H](O)[C@H]1O | inactive | 
